The panel holds about 79,000 compounds, 15% with a hit somewhere; the sample as a whole holds those more often. A number with no mark means an inactive call. Active and inactive are the calls of the source. Cut-off read from the data, not from the text of the source: active = growth inhibition above about 70%; inactive = the rest. Where a SMILES comes first, the peptide text is derived from it. [ ]: non-standard residue; d: D form. The star is where a group is joined. ξ: configuration not given here. Cbz = O=C(OCc1ccccc1)*; ξNva = CCCC(N)C(=O)O

One experiment can be described thus: NCI Yeast Anticancer Drug Screen. Data for the rad50 strain (AID 155).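 Note: 0% = growth of vehicle-only cultures of the same strain.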 The conditions noted are these: S. cerevisiae rad50 strain growth inhibition; at 50.0 µM; stronger effect = higher value. In outline:
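Vehicle-treated cultures provide the reference for the growth inhibition reported for compound-exposed, repair-deficient yeast.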
With `C=C(CO)[C@H]1Oc2ccc(C(C)=O)cc2[C@@H]1O`, the growth inhibition was -16.1%. `c1ccc2c(c1)CCC(C1=NC3CCCCC3N1)=N2` (stereo not drawn): the growth inhibition was -1.25%. The same measure, in the same setting: for `CC(C)NC(=O)/C=C/C(=O)O` the value was -16.1%. With `COc1cc(OC)c(C2CC(C)(O)Oc3cc4c(cc32)OCO4)c(OC)c1` (stereo not drawn), the growth inhibition was 17.4%. Consider `CC1N=C(c2ccccc2)SC1C` (stereo not drawn), for which the growth inhibition was -14.2%. On the same count and under the same terms, then `COc1cc2ccnc(C#N)c2cc1OCc1ccccc1`, with -60.1%. Same read-out and setting: for `O=C1c2c(Cl)cccc2C(c2ccccc2)c2cccc(Cl)c21` the value was 29%; for `CCCC(=O)OC1C(CO)OC(n2cc(F)c(=O)[nH]c2=O)C1F` (stereo not drawn), -7.85%; for `CC(=N\N)/C(C)=N/N=C(C)/C(C)=N/N=C(C)/C(C)=N/N=C(C)/C(C)=N/N`, 11.7%.

For `N#CCCN(CCC#N)c1ccc(/C=C2\N=C(c3cc([N+](=O)[O-])ccc3Cl)N(S(=O)(=O)c3ccccc3)C2=O)cc1`, the growth inhibition is 23.2%. For `Cc1cnc(N/N=C/c2c(CO)cnc(C)c2O)s1`, the growth inhibition is 20.6%.

Regarding `NC(=O)/C(=N/O)c1ccccc1`, the growth inhibition was -1.85%.

As to `CCCC(NC(=O)CNC(=O)OCc1ccccc1)C(=O)O` (stereo not drawn) (Cbz-Gly-[ξNva]-OH), the growth inhibition is 31.6%. Still for that read-out and setting: for `CC(=O)ON(C(=O)c1ccccc1)c1ccccc1` the value was -1.7%; for `O=C1OCC2=C1C(c1ccc3c(c1)OCO3)c1cc3c(cc1O2)OCO3` (stereo not drawn), -6.8%; for `c1ccc(OB(Oc2ccccc2)Oc2ccccc2)cc1`, 12.2%.

For the compound `O=C(O)c1ccccc1NCn1c(=S)sc2ccccc21`, the growth inhibition was 63%. `CN=S(=O)(OC/C=C/COS(=O)(=NC)c1ccc(C)cc1)c1ccc(C)cc1` (stereo not drawn): the growth inhibition was -17.9%. In the case of `Nc1ccc2c(c1)C(=O)c1cc(C(=O)O)ccc1-2`, the growth inhibition was 21.2%. On the same count and under the same terms, for `NC(=S)N1CCCC1` the value was -2.2%; for `Oc1c(Cl)cc(Cl)cc1C1N2CCCCC2C2c3cccn3-c3ccccc3N21` (stereo not drawn), 22.4%; for `O=C(c1ccccc1)C1C(/C=C/c2ccccc2)C(C(=O)c2ccccc2)C1/C=C/c1ccccc1` (stereo not drawn), 41.2%.

On to `COc1ccc(/C=N\O[Si](C)(C)C(C)(C)C)cc1O[Si](C)(C)C(C)(C)C`, for which the growth inhibition was 31.9%.

Another experiment can be described thus: NCI Yeast Anticancer Drug Screen. Data for the mec2-1 strain (AID 157). Conditions: S. cerevisiae mec2-1 strain, at 50.0 µM, stronger effect = higher value. In outline:
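mec2-1 yeast strain, carrying an alteration in DNA damage repair or cell cycle control, was exposed to compounds; growth inhibition was measured relative to vehicle-treated controls.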
Regarding `Cn1nc(Br)c(=O)n(C)c1=O`, the growth inhibition is -11.1%. For the compound `O=C(O)[C@H](c1ccccc1)[C@@H](C(=O)O)c1ccccc1`, the growth inhibition is -5.75%.

`O=[N+]([O-])/C(C(Cl)=C(Cl)Cl)=C(/Cl)Sc1ccccc1`: the growth inhibition was 92.1% (active). `CSCSCC(CO)NC(=O)/C=C\c1ccccc1` (stereo not drawn): the growth inhibition was -4.05%. Same read-out and setting: for `COc1cc([C@@H]2c3cc4c(cc3[C@](C)(O)[C@H]3COC(=O)[C@H]23)OCO4)cc(OC)c1OC` the value was 10.4%; for `CCN(CC)C(=O)CCC1(C)OCCO1`, -12.1%; for `CCCCCC(=O)OCCCCCO`, 16.8%. Same read-out and setting: then `CC(=O)OCC(OC(C)=O)C(OC(C)=O)C(OC(C)=O)C(OC(C)=O)C(C=O)OC(C)=O` (stereo not drawn), with -1.7%.

Regarding `COCCOC(=O)c1ccc(C(N)=NC2CCCCC2)cc1`, the growth inhibition was 4.25%.

With `CCCCCCCSc1nc2ccc(N=Cc3ccccc3O)cc2s1`, the growth inhibition was -5.9%.

For the compound `CN(C)C1C(CO)C(CO)C1(C)C` (stereo not drawn), the growth inhibition was -8.5%.

As to `CSCCCC(N)=O`, the growth inhibition is -11.3%. Consider `C/C(=N/Nc1ccc([N+](=O)[O-])cc1[N+](=O)[O-])C1=CCCCC1`, for which the growth inhibition was -1.35%. On the same count and under the same terms, for `CCCNC(=O)c1ccccc1O` the value was 3.05%. `Cc1cc2c(C(C)C)c(O)c(O)c(C=Nc3ccc4ccccc4c3)c2c(O)c1-c1c(C)cc2c(C(C)C)c(O)c(O)c(C=Nc3ccc4ccccc4c3)c2c1O`: the growth inhibition was -5.2%. The same measure, in the same setting: for `C/C(=N\Nc1ccc([N+](=O)[O-])cc1)C(=O)N(C)Nc1ccccc1` the value was -54.2%. For the compound `CNC(=O)OCc1nc(SC(C)C)n(C)c1COC(=O)NC`, the growth inhibition was -10.3%. On the same count and under the same terms, for `C=C(CO)[C@H]1Oc2ccc(C(C)=O)cc2[C@@H]1O` the value was -10.1%; for `c1ccc2c(c1)CCC(C1=NC3CCCCC3N1)=N2` (stereo not drawn), 3.7%.

`CC(C)NC(=O)/C=C/C(=O)O`: the growth inhibition is -20.4%. On to `COc1cc(OC)c(C2CC(C)(O)Oc3cc4c(cc32)OCO4)c(OC)c1` (stereo not drawn), for which the growth inhibition was 3.8%.

As to `CC1N=C(c2ccccc2)SC1C` (stereo not drawn), the growth inhibition is -18.4%. `COc1cc2ccnc(C#N)c2cc1OCc1ccccc1`: the growth inhibition is -12.3%. Take `O=C1c2c(Cl)cccc2C(c2ccccc2)c2cccc(Cl)c21`: the growth inhibition was -4.15%.

`CCCC(=O)OC1C(CO)OC(n2cc(F)c(=O)[nH]c2=O)C1F` (stereo not drawn): the growth inhibition was 6.4%. Take `CC(=N\N)/C(C)=N/N=C(C)/C(C)=N/N=C(C)/C(C)=N/N=C(C)/C(C)=N/N`: the growth inhibition was -7.8%.

As to `N#CCCN(CCC#N)c1ccc(/C=C2\N=C(c3cc([N+](=O)[O-])ccc3Cl)N(S(=O)(=O)c3ccccc3)C2=O)cc1`, the growth inhibition is 16.3%. For `Cc1cnc(N/N=C/c2c(CO)cnc(C)c2O)s1`, the growth inhibition is 9.85%. Still for that read-out and setting: then `NC(=O)/C(=N/O)c1ccccc1`, with 13.2%; and `CCCC(NC(=O)CNC(=O)OCc1ccccc1)C(=O)O` (stereo not drawn) (Cbz-Gly-[ξNva]-OH), with 7%.

Regarding `CC(=O)ON(C(=O)c1ccccc1)c1ccccc1`, the growth inhibition is 0.95%. As to `O=C1OCC2=C1C(c1ccc3c(c1)OCO3)c1cc3c(cc1O2)OCO3` (stereo not drawn), the growth inhibition was -10.9%. Still for that read-out and setting: then `c1ccc(OB(Oc2ccccc2)Oc2ccccc2)cc1`, with 6.65%; and `O=C(O)c1ccccc1NCn1c(=S)sc2ccccc21`, with 45.8%. Still for that read-out and setting: then `CN=S(=O)(OC/C=C/COS(=O)(=NC)c1ccc(C)cc1)c1ccc(C)cc1` (stereo not drawn), with -21.9%. The same measure, in the same setting: then `Nc1ccc2c(c1)C(=O)c1cc(C(=O)O)ccc1-2`, with -2.55%; and `NC(=S)N1CCCC1`, with -22.1%; and `Oc1c(Cl)cc(Cl)cc1C1N2CCCCC2C2c3cccn3-c3ccccc3N21` (stereo not drawn), with 5.4%. `O=C(c1ccccc1)C1C(/C=C/c2ccccc2)C(C(=O)c2ccccc2)C1/C=C/c1ccccc1` (stereo not drawn): the growth inhibition is -7.1%. On the same count and under the same terms, for `COc1ccc(/C=N\O[Si](C)(C)C(C)(C)C)cc1O[Si](C)(C)C(C)(C)C` the value was 17.2%.
